Compounds without any hit were thinned out: in the full panel of roughly 79,000, 15% have a hit. Unmarked numbers belong to inactive results. The source made the active and inactive calls. Rule as the data show it: active = growth inhibition above about 70%; inactive = the rest.
Experiments:
[1] = NCI Yeast Anticancer Drug Screen. Data for the rad52 strain (AID 147);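 also: 0% = growth of vehicle-treated control cultures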; details: S. cerevisiae rad52 mutant growth inhibition, stronger effect = higher value
Procedure, shortened: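 Inhibition of yeast growth, referenced to vehicle controls, was the measured output for a strain with defective DNA damage repair.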

[2] = NCI Yeast Anticancer Drug Screen. Data for the wt1 strain (AID 149);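 also: 0% = growth of vehicle-treated wt1 cultures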; details: S. cerevisiae wt1 strain (SPY 50644) growth inhibition, stronger effect = higher value
Procedure, shortened: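 Using yeast strain wt1, compound-induced growth inhibition was determined against vehicle-treated cultures.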

[3] = NCI Yeast Anticancer Drug Screen. Data for the rad50EPP+ strain (AID 151);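 also: 0% = growth of vehicle-treated control cultures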; details: S. cerevisiae rad50 mutant strain, stronger effect = higher value
Procedure, shortened: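 Genetically defined yeast (rad50EPP+, DNA damage repair alteration) is grown with compound, and inhibition of growth is expressed relative to vehicle-treated controls.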

[4] = NCI Yeast Anticancer Drug Screen. Data for the mgt1 strain (AID 153); details: S. cerevisiae mgt1 mutant growth inhibition, stronger effect = higher value
Procedure, shortened: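 In the mgt1 strain, test compounds were added and growth inhibition was determined relative to vehicle-treated controls.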

[5] = NCI Yeast Anticancer Drug Screen. Data for the rad50 strain (AID 155);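 also: 0% = growth of vehicle-only cultures of the same strain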; details: S. cerevisiae rad50 strain growth inhibition, stronger effect = higher value
Procedure, shortened: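 Relative growth inhibition (compound vs vehicle) was measured in yeast with a defined repair-gene alteration.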

[6] = NCI Yeast Anticancer Drug Screen. Data for the mec2-1 strain (AID 157); details: S. cerevisiae mec2-1 strain, stronger effect = higher value
Procedure, shortened: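 Each compound was tested on mec2-1 yeast, a strain altered in DNA damage repair or cell cycle control. Growth inhibition is reported relative to vehicle.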

[7] = NCI Yeast Anticancer Drug Screen. Data for the rad14 strain (AID 159);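 also: 0% = growth of vehicle-treated control cultures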; details: S. cerevisiae rad14 strain growth inhibition, stronger effect = higher value
Procedure, shortened: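 Screen for anticancer potential: a yeast strain altered in DNA damage repair is grown with compound, and reduced growth is quantified against vehicle controls.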

[8] = NCI Yeast Anticancer Drug Screen. Data for the sgs1 mgt1 strain (AID 161);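 also: 0% = growth of cultures given vehicle only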; details: S. cerevisiae sgs1 mgt1 strain, stronger effect = higher value
Procedure, shortened: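 Genetically altered yeast, compound exposure, growth inhibition relative to vehicle.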

[9] = NCI Yeast Anticancer Drug Screen. Data for the CLN2oe strain (AID 163);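 also: 0% = growth of vehicle-only control cultures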; details: S. cerevisiae CLN2oe strain, stronger effect = higher value
Procedure, shortened: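 First, the altered yeast strain was treated with each compound; second, its growth was measured; finally, inhibition was derived by comparison with vehicle controls.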

[10] = NCI Yeast Anticancer Drug Screen. Data for the cln2 rad14 strain (AID 165);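 also: 0% = growth equal to vehicle treated cultures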; details: S. cerevisiae cln2 rad14 strain, stronger effect = higher value
Procedure, shortened: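 Test compounds were added to cln2 rad14 yeast cultures; inhibition of growth was then determined by comparison with vehicle treatment.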

[11] = NCI Yeast Anticancer Drug Screen. Data for the bub3 strain (AID 167); details: S. cerevisiae bub3 mutant strain, stronger effect = higher value
Procedure, shortened: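 Screening used yeast with an engineered genetic alteration affecting cell cycle control. Compound-exposed cultures were compared with vehicle cultures, and reduced growth was taken as inhibition.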

[12] = NCI Yeast Anticancer Drug Screen. Data for the wt2 strain (AID 169);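 also: 0% = growth of vehicle-treated yeast cultures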; details: S. cerevisiae wt2 strain growth inhibition, stronger effect = higher value
Procedure, shortened: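 The panel's yeast strains carry defined changes in DNA repair or cell cycle genes. Each strain is grown with compound, and growth loss is scored relative to vehicle.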

[13] = NCI Yeast Anticancer Drug Screen. Data for the mlh1 strain (AID 171);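 also: 0% = growth of vehicle-treated control cultures of the same strain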; details: S. cerevisiae mlh1 strain growth inhibition, stronger effect = higher value
Procedure, shortened: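 Inhibition values reflect reduced yeast growth in the presence of compound, referenced to vehicle controls, using a strain chosen for its alteration in DNA repair or cell cycle control.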

[14] = NCI Yeast Anticancer Drug Screen. Data for the sgs1 strain (AID 173);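 also: 0% = growth of vehicle-only control cultures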; details: S. cerevisiae sgs1 mutant, stronger effect = higher value
Procedure, shortened: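 Vehicle-treated cultures served as reference for growth inhibition of a yeast strain altered in DNA damage repair or cell cycle control after compound exposure.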

[15] = NCI Yeast Anticancer Drug Screen. Data for the mlh1 rad18 strain (AID 175); details: S. cerevisiae mlh1 rad18 strain growth inhibition, stronger effect = higher value
Procedure, shortened: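 Inhibition values reflect reduced growth of mutant yeast versus vehicle-treated controls following compound exposure; the mutations affect DNA damage repair.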

[16] = NCI Yeast Anticancer Drug Screen. Data for the rad18 strain (AID 177); details: S. cerevisiae rad18 mutant growth inhibition, stronger effect = higher value
Procedure, shortened: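 Steps: expose repair-mutant yeast to compound; measure growth; express as inhibition relative to vehicle control.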

[17] = at 5.0 µM (retest, dose inferred, filed as 0.5)
[18] = at 50.0 µM (retest, dose inferred, filed as 5.0)

CCN(CC)C(=S)N/N=C(/C)c1cccc(/C(C)=N\NC(=S)N(CC)CC)n1 showed a growth inhibition ([1]; at 1.2 µM) of -24%, a growth inhibition ([1]; at 3.7 µM) of -15% and a growth inhibition ([1]; at 11.0 µM) of 7%. The growth inhibition ([1]; at 33.0 µM) was 43%, the growth inhibition ([1]; at 100.0 µM) was 90% (active) and the growth inhibition ([2]; at 1.2 µM) was -4%. For the same compound, the growth inhibition ([2]; at 3.7 µM) was -12%, the growth inhibition ([2]; at 11.0 µM) was 11% and the growth inhibition ([2]; at 33.0 µM) was 60%. For the same compound, the growth inhibition ([2]; at 100.0 µM) was 87% (active), the growth inhibition ([3]; at 1.2 µM) was 16% and the growth inhibition ([3]; at 3.7 µM) was 6%. The growth inhibition ([3]; at 11.0 µM) was 31%, the growth inhibition ([3]; at 33.0 µM) was 48% and the growth inhibition ([3]; at 100.0 µM) was 79% (active). For the same compound, the growth inhibition ([4]; at 1.2 µM) was 0%, the growth inhibition ([4]; at 3.7 µM) was -14% and the growth inhibition ([4]; at 11.0 µM) was 0%. The growth inhibition ([4]; at 33.0 µM) was 61%, the growth inhibition ([4]; at 100.0 µM) was 91% (active) and the growth inhibition ([5]; at 1.2 µM) was -17%. It also gave a growth inhibition ([5]; at 3.7 µM) of -25%, a growth inhibition [5, 17] of -14% and a growth inhibition ([5]; at 11.0 µM) of -12%. The growth inhibition ([5]; at 33.0 µM) was 50%, the growth inhibition [5, 18] was 96% (active) and the growth inhibition ([5]; at 50.0 µM) was 55.5%. The growth inhibition ([5]; at 100.0 µM) was 86% (active), the growth inhibition ([6]; at 1.2 µM) was -43% and the growth inhibition ([6]; at 3.7 µM) was -3%. It also gave a growth inhibition [6, 17] of 12%, a growth inhibition ([6]; at 11.0 µM) of -8% and a growth inhibition ([6]; at 33.0 µM) of 52%. For the same compound, the growth inhibition [6, 18] was 95% (active), the growth inhibition ([6]; at 50.0 µM) was 69.1% and the growth inhibition ([6]; at 100.0 µM) was 86% (active). For the same compound, the growth inhibition ([7]; at 1.2 µM) was -6%, the growth inhibition ([7]; at 3.7 µM) was 10% and the growth inhibition ([7]; at 11.0 µM) was 2%. The growth inhibition ([7]; at 33.0 µM) was 46%, the growth inhibition ([7]; at 100.0 µM) was 92% (active) and the growth inhibition [8, 17] was -5%. For the same compound, the growth inhibition [8, 18] was 91% (active), the growth inhibition ([8]; at 50.0 µM) was 66.7% and the growth inhibition ([9]; at 1.2 µM) was 17%. For the same compound, the growth inhibition ([9]; at 3.7 µM) was 16%, the growth inhibition ([9]; at 11.0 µM) was 31% and the growth inhibition ([9]; at 33.0 µM) was 48%. The growth inhibition ([9]; at 100.0 µM) was 91% (active), the growth inhibition [10, 17] was 21% and the growth inhibition [10, 18] was 91% (active). It also gave a growth inhibition ([10]; at 50.0 µM) of 34.5%, a growth inhibition ([11]; at 1.2 µM) of 7% and a growth inhibition ([11]; at 3.7 µM) of 13%. It also gave a growth inhibition [11, 17] of 39%, a growth inhibition ([11]; at 11.0 µM) of 16% and a growth inhibition ([11]; at 33.0 µM) of 56%. The growth inhibition [11, 18] was 90% (active), the growth inhibition ([11]; at 50.0 µM) was 65.2% and the growth inhibition ([11]; at 100.0 µM) was 84% (active). It also gave a growth inhibition ([12]; at 1.2 µM) of 12%, a growth inhibition ([12]; at 3.7 µM) of 4% and a growth inhibition ([12]; at 11.0 µM) of 10%. For the same compound, the growth inhibition ([12]; at 33.0 µM) was 64%, the growth inhibition ([12]; at 100.0 µM) was 89% (active) and the growth inhibition ([13]; at 1.2 µM) was -12%. For the same compound, the growth inhibition ([13]; at 3.7 µM) was -7%, the growth inhibition ([13]; at 11.0 µM) was 9% and the growth inhibition ([13]; at 33.0 µM) was 52%. The growth inhibition ([13]; at 100.0 µM) was 85% (active), the growth inhibition ([14]; at 1.2 µM) was -14% and the growth inhibition ([14]; at 3.7 µM) was -3%. For the same compound, the growth inhibition ([14]; at 11.0 µM) was 7%, the growth inhibition ([14]; at 33.0 µM) was 39% and the growth inhibition ([14]; at 100.0 µM) was 88% (active). The growth inhibition [15, 17] was 39%, the growth inhibition [15, 18] was 92% (active) and the growth inhibition ([15]; at 50.0 µM) was 70.7% (active). The growth inhibition ([16]; at 1.2 µM) was -1%, the growth inhibition ([16]; at 3.7 µM) was 9% and the growth inhibition ([16]; at 11.0 µM) was 23%. For the same compound, the growth inhibition ([16]; at 33.0 µM) was 59% and the growth inhibition ([16]; at 100.0 µM) was 91% (active).
Work on COc1ccc(Br)c(C(=O)Sc2nnnn2-c2cccc(Cl)c2)c1 yielded a growth inhibition ([1]; at 1.2 µM) of 23%, a growth inhibition ([1]; at 3.7 µM) of 29% and a growth inhibition ([1]; at 11.0 µM) of 24%. The growth inhibition ([1]; at 33.0 µM) was 43%, the growth inhibition ([1]; at 100.0 µM) was 96% (active) and the growth inhibition ([2]; at 1.2 µM) was 5%. The growth inhibition ([2]; at 3.7 µM) was 17%, the growth inhibition ([2]; at 11.0 µM) was 22% and the growth inhibition ([2]; at 33.0 µM) was 33%. For the same compound, the growth inhibition ([2]; at 100.0 µM) was 93% (active), the growth inhibition ([3]; at 1.2 µM) was 3% and the growth inhibition ([3]; at 3.7 µM) was -19%. For the same compound, the growth inhibition ([3]; at 11.0 µM) was 9%, the growth inhibition ([3]; at 33.0 µM) was 65% and the growth inhibition ([3]; at 100.0 µM) was 92% (active). The growth inhibition ([4]; at 1.2 µM) was -10%, the growth inhibition ([4]; at 3.7 µM) was 11% and the growth inhibition ([4]; at 11.0 µM) was 16%. For the same compound, the growth inhibition ([4]; at 33.0 µM) was 30%, the growth inhibition ([4]; at 100.0 µM) was 95% (active) and the growth inhibition ([5]; at 1.2 µM) was 2%. It also gave a growth inhibition ([5]; at 3.7 µM) of 21%, a growth inhibition [5, 17] of 42% and a growth inhibition ([5]; at 11.0 µM) of 6%. For the same compound, the growth inhibition ([5]; at 33.0 µM) was 42%, the growth inhibition [5, 18] was 71% (active) and the growth inhibition ([5]; at 50.0 µM) was 87.6% (active). The growth inhibition ([5]; at 100.0 µM) was 93% (active), the growth inhibition ([6]; at 1.2 µM) was 13% and the growth inhibition ([6]; at 3.7 µM) was -9%. It also gave a growth inhibition [6, 17] of 40%, a growth inhibition ([6]; at 11.0 µM) of -14% and a growth inhibition ([6]; at 33.0 µM) of 12%. The growth inhibition [6, 18] was 72% (active), the growth inhibition ([6]; at 50.0 µM) was 88.9% (active) and the growth inhibition ([6]; at 100.0 µM) was 94% (active). It also gave a growth inhibition ([7]; at 1.2 µM) of -8%, a growth inhibition ([7]; at 3.7 µM) of -5% and a growth inhibition ([7]; at 11.0 µM) of -30%. The growth inhibition ([7]; at 33.0 µM) was -16%, the growth inhibition ([7]; at 100.0 µM) was 89% (active) and the growth inhibition [8, 17] was -19%. For the same compound, the growth inhibition [8, 18] was 89% (active), the growth inhibition ([8]; at 50.0 µM) was 87.8% (active) and the growth inhibition ([9]; at 1.2 µM) was 6%. For the same compound, the growth inhibition ([9]; at 3.7 µM) was 3%, the growth inhibition ([9]; at 11.0 µM) was 3% and the growth inhibition ([9]; at 33.0 µM) was 5%. The growth inhibition ([9]; at 100.0 µM) was 94% (active), the growth inhibition [10, 17] was 58% and the growth inhibition [10, 18] was 83% (active). For the same compound, the growth inhibition ([10]; at 50.0 µM) was 76.2% (active), the growth inhibition ([11]; at 1.2 µM) was 13% and the growth inhibition ([11]; at 3.7 µM) was 11%. It also gave a growth inhibition [11, 17] of 23%, a growth inhibition ([11]; at 11.0 µM) of -22% and a growth inhibition ([11]; at 33.0 µM) of 8%. For the same compound, the growth inhibition [11, 18] was 81% (active), the growth inhibition ([11]; at 50.0 µM) was 88.2% (active) and the growth inhibition ([11]; at 100.0 µM) was 93% (active).
